High-throughput results from PubChem.
Shn3 3UTR inh – reduces Shn3 3'UTR luciferase signal in osteoblasts; inhibition, % at 12.5 µM; 360,000 tested, 0.52% active; Clone20 osteoblast Shn3 3'UTR firefly luciferase, 24 h;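 active = mean inhibition of at least 75% with every replicate also reaching 75%; inconclusive = mean inhibition at least 75% but some replicate below; inactive = mean inhibition below 75%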
EBV LMP1 NFkB – inhibitors of Epstein-Barr LMP1-induced NF-kappaB reporter; LMP1-induced NF-kappaB luciferase reporter cells, luminescence; inhibition, % at 12.5 µM; 350,000 tested, 0.69% active; in the data active = inhibition above about 41%; inconclusive = no clear call, values can overlap the other calls
HIF-2a block – inhibitors of HIF-2a; 786-0 RCC cells HIF-2a reporter, luciferase luminescence, overnight; inhibition, % at 18.8 µM; 360,000 tested, 0.72% active; AID 624352;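 active = inhibition of the luminescence signal of 40% or more relative to plate controls, in a single-dose primary screen at 18.75 µM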
TWEAK-Fn14 inh – blocks TWEAK-Fn14 interaction in a reporter cell assay; TWEAK-stimulated Fn14 reporter cells, luciferase luminescence, 8 h; inhibition, % at 10 µM; 360,000 tested, 2% active; AID 1159606; in the data active = inhibition above about 50%
TROY NFkB inh – inhibitors of TROY-dependent NF-kB signaling; Q293 LMP1-TROYcd NF-kB luciferase reporter, 4 h; inhibition, % at 10 µM; 360,000 tested, 0.98% active;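 active = compounds whose plate-normalised and pattern-corrected inhibition of the luciferase reporter signal at the single screening dose is 50% or more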
MITF TRPM1 inh – reduces MITF-dependent TRPM1 promoter luciferase signal; 330,000 tested, 0.83% active; inhibition, % at 12.5 µM; SK-MEL-5 TRPM1 promoter luciferase, 24 h;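 active = mean inhibition across replicates of 60% or more, whatever share of single replicates reaches that level; inconclusive = some that reach 60%, reason not given; inactive = mean inhibition across replicates below 60%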
Numbers stand for hits; n = inactive; u = inconclusive; x = no result given; ! = a repeat was not active. Compounds with a hit are over-represented: about 3.4% of the library has one in this group of screens.

SMILES | Shn3 3UTR inh | EBV LMP1 NFkB | HIF-2a block | TWEAK-Fn14 inh | TROY NFkB inh | MITF TRPM1 inh
CCCN(CCC)CCNC(=O)C1(O)c2ccccc2NC(=O)N1c1cccc(OC)c1 (centres undefined) | n | n | n | n | n | n
N#Cc1c(N)nc(SCC(=O)C23CC4CC(CC(C4)C2)C3)c(C#N)c1-c1ccc(Cl)cc1 | n | n | n | n | n | n
Cc1c(C(=O)Nc2ccc(S(=O)(=O)N(C)C3CCN(C)CC3)cc2)oc2c(Cl)cccc12 | n | n | n | n | n | 79.3
COc1ccccc1NC(=O)Nc1ccnn1C1CCN(C(=O)c2cccnc2)CC1 | n | n | n | n | n | n
COc1cc(NC(=O)C2=C(N3CCOCC3)/C(=C\c3ccc(Cl)cc3Cl)CC2)cc(OC)c1OC | n | n | n | 52 | n | n
Cc1ccc(OCc2nc(-c3ccccn3)no2)cc1 | n | n | n | n | n | n
C[C@H]1CN(C2CCCCC2)C(=O)[C@@H]1CC(=O)Nc1ccccc1 | n | n | n | n | n | x
O=C(COc1ccc(Cl)cc1Cl)Nc1ccc(Cl)cn1 | n | n | n | 54.3 | n | n
Nc1ncn([C@@H]2O[C@H](CO)[C@@H](O)[C@H]2O)c(=O)n1 | n | n | n | 72 | n | 79
CCc1ccc(-n2c(SCC(=O)Nc3cc(C)[nH]n3)nc3[nH]ncc3c2=O)cc1 | n | n | n | 98 | x | n
Cc1ccc(Nc2cc(C)nc(NCc3ccccc3)n2)cc1 | n | n | n | n | n | n
CCCC(C)NC(C)C(=O)NC1CCCC1 (centres undefined) | n | 66.4 | n | n | n | n
COCc1ccc(C(=O)N2CCCC(CNC(=O)c3ccc(F)cc3)C2)o1 (centres undefined) | n | n | n | n | n | n
CC(OC(=O)CCN1C(=O)C2CC=CCC2C1=O)C(=O)Nc1ccc(F)cc1 (centres undefined) | n | n | n | n | n | n
Cc1ccc(S(=O)(=O)NCC(=O)OC(C)C(=O)NC2CCCCC2C)cc1C (centres undefined) | n | n | n | n | n | n
CC1(C(=O)Nc2ccc3c(c2)OCCO3)CCN1C(=O)C1(c2ccc(Cl)cc2)CCC1 (centres undefined) | n | x | n | n | n | x
CC(=O)Nc1cccc2c1C(=O)N(c1ccc(OC(C)=O)cc1)C2=O | n | n | n | n | n | n
CC(=O)c1cccc(NS(=O)(=O)c2ccc(-c3cnc(C4CC4)o3)cc2)c1 | 85 | n | n | n | n | n
NC(=O)CSc1nnc2sc3ccccc3n12 | n | n | n | 85.0 | x | n
COc1ccc(C2NC(=O)NC3=C2CCc2ccccc23)cc1 (centres undefined) | x | n | n | n | n | n
O=C(NCc1ccncc1)C(=O)Nc1nc(C23CC4CC(CC(C4)C2)C3)cs1 | n | n | n | 76 | 57 | n
COc1ccc(-c2cccc(-c3cc(=O)oc4cc(OC)cc(OC)c34)c2)cc1 | n | n | n | n | n | 67
O=C(CSc1nnc2scc(-c3ccccc3)n12)Nc1nsc(-c2ccc(Cl)cc2)n1 | n | n | n | 53.9 | n | n
CCC(C)(C)C1CCc2[nH]nc(C(=O)N/N=C(\C)c3ccco3)c2C1 (centres undefined) | x | n | n | n | 68.4 | n
O=C(Nc1ccc(S(=O)(=O)N2CCc3ccccc32)cc1)c1ccc2c(c1)OCO2 | n | n | n | 58 | n | n
SMILES | Shn3 3UTR inh | EBV LMP1 NFkB | HIF-2a block | TWEAK-Fn14 inh | TROY NFkB inh | MITF TRPM1 inh
Cc1sc2ncnc(N/N=C/c3ccccc3O)c2c1C | 86 | 43 | n | n | n | n
O=C(NCCN1C(=O)S/C(=C\c2ccc(Cl)c(Cl)c2)C1=O)c1ccc2c(c1)C(=O)N(Cc1ccncc1)C2=O | n | n | n | 58.1 | n | n
O=c1cc(CSc2ccc(Cl)cc2)nc(-c2ccccn2)[nH]1 | n | n | n | 106 | n | 67
C=CCN1C(=O)N(c2ccc(F)cc2)C(=O)C1CC(=O)Nc1ccc(Cl)cc1 (centres undefined) | n | n | n | 80 | n | n
Cc1cccc(S(=O)C(c2ccccc2)c2ccccc2)c1 (centres undefined) | n | n | n | n | n | n
Cc1cccc(-n2c(C)nc3cc(C(=O)NCCN4CCOCC4)ccc32)c1 | n | n | n | n | n | x
N#C/C(=N\Nc1ccc(Cl)cc1)C(=O)c1ccccc1 | n | n | n | n | n | n
CCCC(Oc1ccc(Br)cc1)c1nc2c3cc(OC)c(OC)cc3nc(=S)n2[nH]1 (centres undefined) | n | n | n | n | 61.6 | n
Cn1cnc2c(cnn2C)c1=O | n | n | n | n | n | n
